Only some compounds are listed: those with a hit (about 21% of all), similar ones and a draw of the others.
NS1 inh: influenza NS1 inhibition; Potency, µM (titrated, usually from 46.1 µM), without a hit: at the highest dose activity, positive = more growth; 0.4% of 270,000 active; AID 2326; calls by dose curve; further: potency means the concentration at half of the fitted maximal effect; actives are rising curves; nearly all actives have a fitted effect of over 50% in size
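Recovery from NS1-induced slow growth read by OD600 in budding yeast switched to galactose assay medium (pH 6.0, -URA) at 1:100 dilution. Compound 23 nl per well; the matching strain lacking NS1 serves as control.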
Pf growth 96h: P. falciparum growth inhibition at 96 hours. Potency, µM (highest dose often 28.7 µM), for inactives: at the highest dose activity change, negative = inhibition, hits mostly inhibitors. P. falciparum luciferase reporter growth, 96 h. 6.9% of 320,000 active; further: potency means the concentration at half of the fitted maximal effect; on the % scale 0 is the no-effect control and ±100 the full control effect
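Two-generation exposure (96 h) targets delayed-death phenotype. Reporter parasites carrying integrated firefly luciferase, in red cells at 2% hematocrit and 0.05% parasitemia final, kept at 37 C, 5% CO2; luminescence loss indicates inhibition.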
Giardia FBPA inh: blocks Giardia fructose-bisphosphate aldolase activity; purified Giardia FBPA; Potency, µM (titrated, usually from 59.6 µM), inactives show top-dose activity, negative = inhibition, usual class: inhibitors; 0.71% of 290,000 active; further: potency means the concentration at half of the fitted maximal effect; on the % scale 0 is the no-effect control and ±100 the full control effect; nearly all actives have a fitted effect of over 55% in size
Target sequence (A8B2U2 whole entry, looked up): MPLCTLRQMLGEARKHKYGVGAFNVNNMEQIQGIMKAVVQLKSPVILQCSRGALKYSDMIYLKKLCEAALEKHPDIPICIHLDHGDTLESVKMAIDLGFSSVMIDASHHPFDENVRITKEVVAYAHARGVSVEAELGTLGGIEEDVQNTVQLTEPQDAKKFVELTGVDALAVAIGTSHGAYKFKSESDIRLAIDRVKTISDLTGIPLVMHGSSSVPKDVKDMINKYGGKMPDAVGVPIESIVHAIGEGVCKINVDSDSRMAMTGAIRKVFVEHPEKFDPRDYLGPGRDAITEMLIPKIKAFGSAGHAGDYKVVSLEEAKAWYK
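40 nM FBPA preincubated 10 min at RT with compound (up to 57.5 uM final), then substrate plus GAPDH/TPI/NAD/arsenate coupling and diaphorase/resazurin added. Fluorescence read after 20 min at RT, 525/598 nm.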
Pf growth 48h: P. falciparum growth inhibition at 48 hours (one generation) | P. falciparum luciferase growth in erythrocytes, 48 h | Potency, µM (series often up to 28.7 µM), inactives show top-dose activity change, negative = inhibition, most hits filed as inhibitors | 5.9% of 310,000 active | AID 504832; further: potency means the concentration at half of the fitted maximal effect; on the % scale 0 is the no-effect control and ±100 the full control effect
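Luciferase-expressing parasites in RBCs, 2% Hct / 0.1% parasitemia final; RPMI 1640 + 0.5% Albumax; 37 C, 5% CO2, one generation; luminescence read-out, lower signal = inhibition.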
Shiga inhibitor: Shiga toxin inhibition; Vero cells, Shiga toxin protein synthesis inhibition reporter; inhibition, % at 38.7 µM; 9.2% of 290,000 active; AID 2315; in the data active means inhibition mostly above about 28%, no sharp cut-off; inactive means mostly below about 43%; further: 0% is about no effect
CHX counter: counter-screen for Shiga toxin inhibitors: cycloheximide protein synthesis inhibition; 12% of 300,000 active; max response, %; cell reporter, cycloheximide protein synthesis inhibition counterscreen; in the data active means max response mostly above about 13%, no sharp cut-off; inactive means mostly below about 14%; further: read at 38.3 µM for the half of the compounds with a filed dose; 0% is about no effect
An asterisk follows results filed as active; i = inactive; ? = inconclusive; nt = not tested or not shown; + = active, no number. Unless noted, the call rests on the fitted dose curve; in most records, active means well fitted curve in the direction sought with a large enough effect; inconclusive means small, poorly fitted or top-dose-only effect, or another doubt; inactive means no such curve, though single readings can be large; an effect the other way counts as inactive or inconclusive.

SMILES	NS1 inh	Pf growth 96h	Giardia FBPA inh	Pf growth 48h	Shiga inhibitor	CHX counter
Cc1ccc(OCCNCc2ccccc2)c(C)c1	13%	?	?	0%	8	8
CC(C)c1ccc(OCc2nnc(SCC(=O)N3CCCCC3)o2)cc1	2%	86%	-10%	-9%	27	32*
CC1(C)NC(=O)N(CCOCCOc2ccc3ccccc3c2Br)C1=O	-5%	3.7µM*	-4%	nt	44	37*
CC(=O)N1CCC(=NNC(=O)c2cccs2)CC1	8%	28%	-5%	32%	+	55*
Cc1[nH]c(=O)[nH]c(=O)c1/C=N/NC(=O)[C@@H](N)CC(C)C	0%	?	-7%	5.2µM*	30	16*
O=[N+]([O-])c1ccc(NNC(=S)Nc2ccccc2)cc1	-80%	nt	?	-56%	97*	37*
CC(C)(C)c1ccc(O)c(/C=N\O)c1	-24%	nt	-19%	59%	53*	18*
Cc1ccc(N=Cc2c(O)[nH]c3ccccc23)c([N+](=O)[O-])c1	nt	0%	5%	i	64*	22*
COc1cc(OC)c(OC)cc1CN1CCCC(C(=O)c2ccccc2SC)C1 (configuration not stated)	-2%	3.7µM*	-1%	-7%	27	-2
CNc1ncc(C(=O)c2ccccc2)s1	-26%	284%	1%	107%	70*	41*
COc1ccc(-c2c(-c3cc(OC)cc(OC)c3)n(C)c3ccc(-c4ccc(SC)cc4)cc23)cc1	nt	49%	nt	38%	nt	nt
CC(C)(O)C#Cc1ccc(CN2CCN(Cc3ccsc3)C(CCO)C2)s1 (configuration not stated)	-5%	8.3µM*	-1%	-4%	-10	-1
C=CCn1c(CC(=O)OC)csc1=Nc1ccc(C(C)=O)cc1	-48%	?	-23%	34%	63*	33*
CCC1CCCCN1C(=O)c1ccc2nc(Cc3ccc(OC)cc3)oc2c1 (configuration not stated)	-3%	17%	nt	?	77*	35*
COc1cccc(/C=N/n2c(SC)nnc2-c2ccccc2)c1OC	-71%	59%	8%	2%	-15	-2
c1ccc(-c2noc(C34CC5CC(CC(C5)C3)C4)n2)cc1	-4%	nt	4%	23%	19	14*
COc1ccc(/C=N/n2c(=S)n(C)c3ccccc32)cc1OC	-12%	nt	-13%	-5%	3	6
COc1ccc(OC)c(NC(=O)C2CCCN2C(=O)C2CCC(C)CC2)c1 (configuration not stated)	-3%	9.3µM*	-10%	nt	-6	-3
CC(C)NC(=O)C(c1ccc(F)cc1)N(C(=O)CCC(=O)Nc1ccccn1)C1CCCCC1 (configuration not stated)	-25%	34%	5%	8%	-4	-1
CCCCCC(=O)N/N=C(\C)c1ccccn1	-4%	?	-3%	1.7µM*	18	5
O=C(CSc1nc(O)c(C2CCCCC2)c(=O)[nH]1)Nc1ccc(F)cc1	27%	36%	7%	28%	31	-7
CCc1ccc(C(=O)/C=C/c2ccc([N+](=O)[O-])o2)cc1	-219%	20%	-3%	nt	18	13*
O=C(O)c1ccc(COc2ccc(CO)cc2Cl)cc1	-1%	13%	26%	76%	72*	29*
Cc1nc(SCc2ccccc2)nc2c1CCC2	-22%	70%	1%	88%	85*	58*
N[C@@](CCc1ccccc1)(C(=O)O)c1ccccc1	-7%	nt	nt	nt	nt	nt
SMILES	NS1 inh	Pf growth 96h	Giardia FBPA inh	Pf growth 48h	Shiga inhibitor	CHX counter
CC(C)(C)c1ccc(OCCC(=O)OCC(=O)N2c3ccccc3NC(=O)C2(C)C)cc1	nt	12%	nt	16%	nt	nt
O=C(Nc1ccccc1)c1ccc(S(=O)(=O)Nc2cccc(O)c2)cc1	0%	35%	nt	2%	-24	-1
COc1ccc2c(c1)nc(SCC(=O)c1cccs1)n2C	-28%	84%	-28%	14%	55	41*
C/C(=N\NC(=O)c1cccc(C)c1)c1ccc(N2CCOCC2)cc1	4%	nt	1%	34%	24	23
COc1cc(C(=O)N/N=C(\C)c2ccccn2)cc(OC)c1OC	-4%	18%	nt	17%	-13	8
CC(Oc1cccc2ccccc12)C(=O)N/N=C/c1cccnc1 (configuration not stated)	-11%	20%	0%	-3%	-7	-2
O=C(c1ccc(Cn2c(=S)[nH]c3ccc(N4CCOCC4)cc3c2=O)cc1)N1CCN(c2ccc(F)cc2)CC1	nt	?	-2%	?	88*	37*
CCC(C)[C@H](NC(=O)N1CC(=O)Nc2ccccc21)C(=O)N1CCC[C@H]1C(=O)O (some centres not stated)	7%	?	5%	36%	0	-2
Cc1nnc(SCC(=O)N2CCN(S(=O)(=O)c3ccccc3)CC2)s1	-3%	-7%	5%	-2%	-9	7
CC1=C([N+](=O)[O-])C(c2ccc3c(c2)OCO3)N(C)C(=O)N1C (configuration not stated)	6%	2%	-1%	?	-8	-1
COc1ccc2c(c1)N(C)/C(=C/c1cccc[n+]1C)S2	-3%	?	6%	0.37µM*	-3	10
CSc1ccccc1NC(=O)COC(=O)Cn1cc(C(F)(F)F)ccc1=O	nt	3%	nt	-2%	nt	nt
COc1ccc(-c2csc(NC(=O)C3=NN(c4ccccc4)C(=O)CC3)n2)cc1	nt	?	-5%	?	50	23*
CCC(=O)N1CCN(c2ccc(Cl)cc2NC(=O)c2ccc3c(c2)OCCO3)CC1	-69%	23%	-3%	?	-9	2
CC(C)Cn1c(SC(C)C(=O)Nc2ccc3c(c2)OCCO3)nc2ccccc2c1=O (configuration not stated)	8%	nt	-6%	?	4	1
O=C(Nc1ccc(Cl)cc1)Nc1nc(-c2sccc2Br)cs1	9%	9.3µM*	0%	8.3µM*	12	-4
Cc1ccc2nc(-c3cccc(N)c3)oc2c1	-3%	nt	6%	147%	7	10
CCOc1ccc(S(=O)(=O)/N=C(/Nc2ccc(OC)cc2)c2ccccc2)cc1	-10%	84%	nt	?	8	13
CC(C)(C)C(=O)/C(=C/c1ccncc1)n1cncn1	-7%	-24%	3%	7.4µM*	-6	6
